# Reference: PubChem BioAssay (NCI)
# “And” between values parts separate entries of the source, which are not always exact repeats. Equal entries are not always repeated. The panel holds about 79,000 compounds, 15% with a hit somewhere; the sample as a whole holds those more often. Unmarked numbers belong to inactive results. The source made the active and inactive calls. Rule as the data show it: active = growth inhibition above about 70%; inactive = the rest.
# Tests used:
# [1] = NCI Yeast Anticancer Drug Screen. Data for the rad50 strain (AID 155);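 also: 0% = growth of vehicle-only cultures of the same strain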; settings: S. cerevisiae rad50 strain growth inhibition; at 50.0 µM; hits give high values
# Summary of the method: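 Relative growth inhibition (compound vs vehicle) was measured in yeast with a defined repair-gene alteration.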
# [2] = NCI Yeast Anticancer Drug Screen. Data for the mec2-1 strain (AID 157); settings: S. cerevisiae mec2-1 strain, at 50.0 µM, hits give high values
# Summary of the method: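 Using mec2-1 yeast: add compound, measure growth, express inhibition versus vehicle-treated cultures.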
# [3] = NCI Yeast Anticancer Drug Screen. Data for the sgs1 mgt1 strain (AID 161);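 also: 0% = growth of cultures given vehicle only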; settings: S. cerevisiae sgs1 mgt1 strain, at 50.0 µM, hits give high values
# Summary of the method: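 Compounds are added to genetically altered yeast, and growth is compared with cultures given vehicle alone to give percent inhibition.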
# [4] = NCI Yeast Anticancer Drug Screen. Data for the cln2 rad14 strain (AID 165);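 also: 0% = growth equal to vehicle treated cultures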; settings: S. cerevisiae cln2 rad14 strain, at 50.0 µM, hits give high values
# Summary of the method: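 Yeast strain cln2 rad14, bearing defects in cell cycle control and DNA repair, serves as the test system; values reflect growth inhibition compared with vehicle.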
# [5] = NCI Yeast Anticancer Drug Screen. Data for the bub3 strain (AID 167); settings: S. cerevisiae bub3 mutant strain, at 50.0 µM, hits give high values
# Summary of the method: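 Screening used yeast with an engineered genetic alteration affecting cell cycle control. Compound-exposed cultures were compared with vehicle cultures, and reduced growth was taken as inhibition.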
# [6] = NCI Yeast Anticancer Drug Screen. Data for the mlh1 rad18 strain (AID 175); settings: S. cerevisiae mlh1 rad18 strain growth inhibition; at 50.0 µM; hits give high values
# Summary of the method: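 Steps: expose repair-defective yeast to compound; measure growth; express inhibition against vehicle-treated controls.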
SMILES,growth inhibition [1],growth inhibition [2],growth inhibition [3],growth inhibition [4],growth inhibition [5],growth inhibition [6]
CCCCCCCCCCCOP(=O)(OCC)OCC,99.5% (active),99.8% (active),99.8% (active),99.5% (active),99.7% (active),99.7% (active)
CNC(=O)Oc1ccccc1N,-2.8%,-1.15%,-5.05%,3.7%,-25.2%,-5.2%
CN(C)CCN(C)C.[C-]#[O+].[C-]#[O+].[C-]#[O+].[C-]#[O+].[W+2],-13%,-4.65%,-7.5%,-51.1%,2.1%,0.05%
CC(C)=CC(=O)N(C)C1C2CN3CCC(O2)C13 (stereo unspecified),7.3%,14.6%,14.1%,43.9%,29.9%,21.6%
CC1=CC(C)=Nc2ccc(C)cc2N1,-2.65%,-0.6%,-5.95%,-2.65%,-6%,22.2%
C[N+]1(C)CCN(c2ccccc2)CC1,18.9%,-29.6%,-12.5%,14.2%,-8.9%,-5.35%
NC1=C(c2nc(-c3ccccc3)cs2)C(c2ccco2)c2c(c3ccccc3oc2=O)O1 (stereo unspecified),-4.7%,5.05%,23.8%,13.2%,6.35%,12.9%
CC(N)Cc1ccc(Cl)cc1 (stereo unspecified),14.5%,-0.3%,1.9%,-15.6%,-14.9%,3.6%
COc1cccc(C(O)CN(C)C)c1OC (stereo unspecified),7.05%,-6.65%,11.2%,30.2%,-9.85%,9.95%
CCC1=C(CC2NCCc3cc(OC)c(OC)cc32)CC2c3ccccc3CCN2C1 (stereo unspecified),-16.8%,-26.5%,-42.7%,-9.75%,-22.8%,-16.3%
CC12CCC(OC3OC(CO)C(OC4OC(CO)C(O)C(O)C4O)C(O)C3O)CC1CCC1C2CCC2(C)C(C3=CC(=O)OC3)CCC12O (stereo unspecified),15.8%,-3.95%,-14.2%,-7.95%,13.6%,6.85%
CCCP(=S)(CCC)P(=S)(CCC)CCC,5.4%,19.4%,20.9%,-2.75%,18%,20.9%
CCOc1ccc(Nc2nc(=O)[nH]c3ccccc23)cc1CN(CCCl)CCCl,18.7%,0.95%,10.5%,-19.4%,1.3%,22.4%
CCOC(OCC)C(CC)[Se]c1ccccc1 (stereo unspecified),4.45%,-9.6%,13.4%,0.6%,2.7%,-7.9%
O=C1NN(c2ccccc2)C(=O)C1c1ccccc1 (stereo unspecified),24.2%,28.8%,17.4%,9.75%,-5.9%,41.5%
c1ccc2c(c1)sc1sc3ccccc3[n+]12,5.05%,-5.65%,1.8%,3%,3.2%,-23.4%
ClCCN(CCCl)c1ccc(N=Cc2ccccc2)cc1,24.9%,17%,7.35%,4.3%,19.4%,44.6%
CCC(=O)C(c1ccccc1)(c1ccccc1)C(C)CN1CCCCCCC1 (stereo unspecified),30.3%,12.1%,10.8%,1.9%,10.8%,35.4%
[Cr+3].[NH-]CC[NH-].[NH-]CC[NH-].[NH-]CC[NH-].[O-][Cl+3]([O-])([O-])O,19.2%,1.2%,1.05%,-5.15%,1%,-1.8%
O=C(CCl)Oc1ccccc1Cl,-19.5%,-5.4%,-31.1%,-42.9%,-23.9%,-31.6%
CC(O)CCC(=O)c1ccoc1 (stereo unspecified),6.4%,10.7%,1.45%,8.15%,14.3%,-71.7%

SMILES,growth inhibition [1],growth inhibition [2],growth inhibition [3],growth inhibition [4],growth inhibition [5],growth inhibition [6]
ClCc1cccc2ccccc12,-28.7%,-4.7%,-26.1%,-6.05%,-7.6%,-39%
O=C(Nc1ccccc1)C(Cl)(Cl)Cl,-10.1%,-25.8%,11.1%,-10.2%,-9.8%,19.8%
CN(C)c1ccc(SC(Cl)(Cl)Cl)cc1,-0.95%,-14.2%,-0.1%,-43.9%,3.4%,-4.75%
NC(Cc1ccccc1)c1ccccc1 (stereo unspecified),3.15% and -1.6%,-7.3% and -0.95%,0.3% and -16.8%,-36% and -23.1%,5.35% and 1.75%,14.8% and -0.1%
O=C(O)C(CSC(c1ccccc1)(c1ccccc1)c1ccccc1)N=Cc1cccs1 (stereo unspecified),-8%,-1.65%,-1.95%,-33.9%,43.3%,-18.2%
C/C=C(\CC)C1(CCC)C(=O)NC(=O)NC1=O,15.1% and 5.2%,13.1% and 3%,5.25% and 22.8%,17.4% and -7%,1.35% and -0.4%,7.75% and -3.65%
CC(CCF)C(N)C(=O)O (stereo unspecified),1.8% and -0.7%,28.9% and 5.4%,28.9% and -9.4%,-0.8% and -0.2%,43% and 20.7%,19.5% and -7.8%
NC(Cc1ccccc1)c1ccccc1 (stereo unspecified) (tested in a mixture with another compound),0.6%,-17.4%,-6.4%,9.7%,2.6%,2.55%
C1CCN2CC3CCCN4CCCC(C2C1)C34 (stereo unspecified),5.5% and 7.1%,-21.9% and -1.05%,7.3% and -16.1%,-0.35% and -0.5%,-11.9% and -6.6%,-96.5% and -85.2%
C#CCOC(=O)C=[N+]=[N-],-11.7%,-6.75%,-10.6%,14.7%,3.85%,-2.1%
[Br][Ni][Br].c1ccc([PH+](CC[PH+](c2ccccc2)c2ccccc2)c2ccccc2)cc1,-36.1%,-7.15%,-23.8%,32.2%,8.9%,0.9%
CC[As](CC)SC(CC[C@@H](C)C1CC[C@@]2(C)C3=C(CC[C@]12C)[C@@]1(C)CC[C@H](O)C(C)(C)[C@@H]1CC3)C(C)C (stereo partly specified),3.95%,17.6%,-8.15%,-21.1%,-1.55%,-25.6%
NC(=O)Cc1ccc([As]=O)cc1 (stereo unspecified),19.6%,10.1%,9.05%,21%,6.85%,14.9%
Cc1c(O)c(O)c(C)c(CCN)c1O,15.4%,19.8%,22.1%,-26.8%,25.1%,27.9%
C/C(=C\C(C)C)C1(C)C(=O)NC(=O)NC1=O,8.85%,11.4%,-6.3%,4.95%,4.4%,-19.3%
O=c1[nH]cc(N=Cc2ccccc2Cl)c(=O)[nH]1.[Cl][Pt][Cl],20.4%,-5.75%,-18.1%,1.95%,1.55%,-9.05%
CN1CC=C(OP(=O)(NCc2ccccc2)N(CCCl)CCCl)CC1 (stereo unspecified),-6.25%,-12.8%,0.9%,-3.1%,-17.4%,-34%
CC(=O)CC(C)=O.[In],23.8%,42.6%,34.5%,29.4%,27.6%,2.65%
O=C(CCN1CC2CCC(CC2)C1)c1cccs1,-15.8%,-21.9%,-16.4%,-13.9%,-45.8%,-28.8%
NC(=O)C(Cl)(Cl)Cl,-6.6%,9.25%,6.1%,4.95%,-5.65%,12.4%
